According to PubChem BioAssay (NCI):
The panel holds about 83,000 compounds, 20% with a hit somewhere; the sample as a whole holds those more often.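 96-well plates, one dose, 48 hours. Percent growth reported; active if below 10.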 Calls of active or inactive are those of the source.

Columns and labels:
Test in all cases: NCI-60 one-dose screen, 48 h (100 = growth as untreated, 0 = no growth, -100 = all killed)
Details in all cases: 10 µM unless noted
[1] = tested on: SK-MEL-2 melanoma
[2] = tested on: EKVX NSCLC
[3] = tested on: SN12C renal
[4] = tested on: UO-31 renal
[5] = tested on: TK-10 renal
[6] = tested on: ACHN renal
[7] = tested on: CAKI-1 renal
[8] = tested on: A498 renal
[9] = tested on: CCRF-CEM leukemia
[10] = tested on: MOLT-4 leukemia
[11] = tested on: SR leukemia
[12] = tested on: RPMI-8226 leukemia
[13] = tested on: OVCAR-8 ovarian
[14] = tested on: OVCAR-5 ovarian
[15] = tested on: OVCAR-4 ovarian
[16] = tested on: SK-OV-3 ovarian
[17] = tested on: IGROV1 ovarian
[18] = tested on: OVCAR-3 ovarian
[19] = tested on: HS 578T breast
[20] = tested on: NCI/ADR-RES ovarian

Measured: growth

O=C1/C(=C/c2ccccc2F)CN(C(=O)C(Cl)Cl)C/C1=C\c1ccccc1F
inactive: [15] 14.9% | [16] 32.4%
active: [1] -2.69% | [2] -8.07% | [3] -79.9% | [4] -92% | [5] -39.7% | [6] -100% | [7] -43.2% | [8] -62.5% | [9] 1.7% | [10] -10.7% | [11] -11.4% | [12] -27.7% | [13] 2.66% | [14] -41.6% | [17] -36.9% | [18] -94% | [19] 4.55% | [20] 5.18%

N#CC1CCc2c(c(-c3ccc4nc(N)sc4c3)nc3ccc4[nH]ncc4c23)C1 (stereo not given)
active: [8] -3.66% | [11] 9.04%
inactive: [1] 51.7% | [2] 64.8% | [3] 62.5% | [4] 31.2% | [5] 41.6% | [6] 29.6% | [7] 11.3% | [9] 42.6% | [10] 17.2% | [12] 43.4% | [13] 46.4% | [14] 65.5% | [15] 64.9% | [16] 33.7% | [17] 53.2% | [18] 69.7% | [19] 30.9% | [20] 63.7%

Cc1ccc(-c2nc(SCc3nc4cc(Cl)c(Cl)cc4[nH]3)[nH]c(=O)c2C#N)cc1
inactive: [1] 90.1% | [2] 96.4% | [3] 102% | [4] 81.7% | [5] 99.3% | [6] 106% | [7] 88.3% | [8] 112% | [9] 111% | [10] 101% | [11] 96.7% | [12] 115% | [13] 98.2% | [14] 101% | [15] 105% | [16] 96.2% | [17] 99.6% | [18] 99.9% | [19] 102% | [20] 111%

CCOC(=O)c1[nH]c2c(c1C)-c1[nH]c(=O)c(S(=O)(=O)c3ccccc3)cc1SC2
active: [2] 8.42% [100 µM] | [15] 5.79% [100 µM] | [18] -15.1% [100 µM]
inactive: [1] 56.4% [100 µM] | [3] 59.5% [100 µM] | [4] 54.2% [100 µM] | [5] 13.1% [100 µM] | [6] 20.9% [100 µM] | [7] 16.2% [100 µM] | [8] 21.4% [100 µM] | [9] 52.1% [100 µM] | [10] 57.3% [100 µM] | [11] 39.4% [100 µM] | [12] 33.3% [100 µM] | [13] 25.3% [100 µM] | [14] 89.6% [100 µM] | [16] 59.8% [100 µM] | [17] 48.7% [100 µM] | [19] 28.1% [100 µM] | [20] 59.7% [100 µM]

Cn1cc(-c2nn3cc(-c4cccs4)nc3s2)c2cc(F)ccc21
inactive: [1] 35% | [2] 47.7% | [3] 36% | [4] 35.8% | [5] 53.7% | [6] 43.5% | [7] 27.8% | [9] 21.9% | [10] 22.3% | [11] 11.8% | [12] 31.2% | [13] 51.4% | [14] 42.7% | [15] 60.5% | [16] 44.9% | [17] 35.3% | [20] 21.1%
active: [8] 7.55% | [18] 5.2% | [19] 1.66%

Cc1ccccc1Nc1cc(O)c2c(=O)cc(-c3ccccc3)oc2c1
inactive: [1] 65.7% | [2] 35.5% | [3] 31.8% | [4] 42.3% | [5] 110% | [6] 34.5% | [7] 39% | [8] 31.3% | [9] 29.5% | [10] 25.8% | [12] 29.7% | [13] 52.5% | [14] 89.2% | [15] 53.1% | [16] 59.3% | [17] 45.3% | [19] 44.7%
active: [11] 7.93% | [18] -4.27% | [20] 4.9%

CN(C)S(=O)(=O)Oc1ccc(-c2sc3cc(OS(=O)(=O)N(C)C)ccc3c2C(=O)c2ccc(OCCN3CCCCC3)cc2)cc1
active: [11] -20.2%
inactive: [1] 75.5% | [2] 68.9% | [3] 87.1% | [4] 43.6% | [5] 79% | [6] 32.3% | [7] 73.4% | [8] 85.2% | [9] 18.8% | [10] 36.6% | [12] 38.1% | [13] 43.8% | [14] 78.4% | [15] 49.7% | [16] 62.4% | [17] 81% | [18] 69.3% | [19] 59.7% | [20] 72.3%

COc1cc(C(=O)c2c(-c3ccccc3)oc3c(OC)cccc23)cc(OC)c1OC
inactive: [1] 53% | [2] 35.3% | [3] 22.1% | [4] 28.2% | [5] 61.4% | [6] 17.7% | [7] 19.6% | [9] 10.2% | [10] 11.4% | [12] 17.6% | [13] 17.2% | [14] 39.8% | [15] 32.3% | [16] 44.2% | [17] 12.3% | [20] 11.9%
active: [8] -28% | [11] 6.57% | [18] -13.2% | [19] 2.09%

CC1(C)[C@@H](O[C@@H]2OC[C@@H](O[C@@H]3O[C@H](CO)[C@@H](O)[C@H](O)[C@H]3O[C@@H]3OC[C@@H](O)[C@H](O)[C@H]3O)[C@H](O)[C@H]2O[C@@H]2O[C@H](CO)[C@@H](O)[C@H](O)[C@H]2O)CC[C@]2(C)[C@H]3CC[C@]45OC[C@@]6(CC[C@](C)(C=O)C[C@H]64)[C@H](O)C[C@@]5(C)[C@]3(C)CC[C@@H]12
active: [1] -90.2% | [2] -65.4% | [3] -72.6% | [4] -88.7% | [5] -92.2% | [6] -93.7% | [7] -91.5% | [8] -89.9% | [9] -40.9% | [10] -53.5% | [11] -37% | [12] -44% | [13] -48.9% | [14] -76.8% | [15] -67.1% | [16] -98.4% | [17] -71.7% | [18] -72.6% | [19] -31.2% | [20] -21.7%

C=C1C(=O)O[C@H]2[C@H]1CC/C(COC(=O)NCc1ccc(Cn3c(=O)sn(-c4ccc(C#N)cc4)c3=O)cc1)=C\CC[C@@]1(C)O[C@@H]21
active: [9] 3.9% | [12] 6.41% | [18] -39.5%
inactive: [1] 84.8% | [2] 92.2% | [3] 50.3% | [4] 75.9% | [5] 48.9% | [6] 79.5% | [7] 58.4% | [8] 120% | [10] 30% | [11] 55% | [13] 74.1% | [14] 86% | [15] 46.5% | [16] 93.1% | [17] 57.8% | [19] 99.4% | [20] 103%

COC(=O)C(Cc1ccccc1)NC(=O)c1ccc(NC(=O)c2[nH]c(C)c(Cl)c2Cl)c(OC(C)C)c1 (stereo not given)
active: [13] -29.8%
inactive: [1] 105% | [2] 101% | [3] 16% | [4] 94.8% | [5] 53.5% | [6] 40.3% | [7] 90% | [8] 86.8% | [9] 73.2% | [10] 84.9% | [11] 17.4% | [12] 57.9% | [14] 93.2% | [15] 39.7% | [16] 99.1% | [17] 83.1% | [18] 12.9% | [19] 62.1% | [20] 31.4%

Cc1nnc(-c2ccc3c(c2)nc(/C=C/c2ccccc2)n3C2CCCCC2)o1
inactive: [1] 82% | [2] 86.8% | [3] 90.1% | [4] 58.2% | [5] 104% | [6] 54.7% | [7] 112% | [8] 97.8% | [9] 53.8% | [10] 43.4% | [11] 46% | [12] 44.3% | [13] 80.2% | [14] 125% | [15] 82.3% | [16] 64.8% | [17] 77.1% | [18] 75.4% | [19] 90.3% | [20] 85.2%

Cc1ccc(-c2nc(N3CCNCC3)c3oc(-c4ccc(C)cc4)nc3n2)cc1
inactive: [1] 99.2% | [2] 120% | [3] 50.9% | [4] 64.6% | [6] 50.7% | [7] 101% | [8] 94.8% | [14] 78.4% | [15] 11.9% | [16] 86.2% | [19] 99.2%
active: [5] -30.4% | [9] -72.2% | [10] -72.6% | [11] -49.2% | [12] -49.1% | [13] -69% | [17] -77.1% | [18] -94.6% | [20] -28.9%

Nc1c(C(=O)Nc2cccc(Cl)c2)sc2nc3c(cc12)CCCC3
inactive: [1] 86.6% | [2] 94.8% | [3] 97.6% | [4] 90.3% | [5] 85.1% | [6] 94.4% | [7] 91.3% | [8] 87.6% | [9] 87.1% | [10] 84.8% | [11] 53.9% | [12] 93.6% | [13] 93% | [14] 93.4% | [15] 90.9% | [16] 96.2% | [17] 106% | [18] 103% | [19] 97.7% | [20] 101%

COc1cc2c(c(OC)c1OC)C(=O)CC(c1cccc(NC(=O)c3ccc(C#N)cc3)c1)O2 (stereo not given)
inactive: [1] 69% | [2] 83.8% | [3] 83% | [4] 62.8% | [5] 89.4% | [6] 81.2% | [7] 77.1% | [8] 82.2% | [9] 25.3% | [10] 27% | [11] 41.7% | [12] 30.8% | [13] 40.9% | [14] 101% | [15] 63% | [16] 99.1% | [17] 85.5% | [18] 76.5% | [19] 90.3% | [20] 50.7%
